A number with no mark means an inactive call. Calls of active or inactive are those of the source. Calls follow the shape of the dose curve; as a rule, active = well fitted curve in the direction sought with a large enough effect in the repeat runs; inconclusive = weak or mixed curves; inactive = flat fitted curve, though single readings scatter.
% is scaled to controls: 0 for no effect and ±100 for the full control effect.

This assay is described as follows: qHTS assay to test for compound auto fluorescence at 535 nm (green) in HEK293 cells (AID 720680). The conditions noted are these: green autofluorescence 485/535 nm; series mostly up to 46 µM; fluorescence, % of fluorescein: at the top concentration. The source says:
U.S. Tox21 Program National Center for Advancing Translational Sciences [NCATS] NIH Chemical Genomics Center [NCGC] U.S. Environmental Protection Agency [EPA] National Institutes of Environmental Health Sciences [NIEHS] National Toxicology Program [NTP] U.S. Food and Drug Administration [FDA] Tox21 Assay Overview: Compound auto fluorescence often interferes with screening of the compound library against various biological targets and signaling pathways. Some of these compounds may have fluorophoric properties. Such properties may interfere with the assay outputs resulting in false positives and/or negatives. To decrease such complications and ensure the compound activities are relevant in terms of biological response, the Tox21 10K compound library was screened for auto fluorescence. From the fluorophores used as reporter signals in our screening assays, the auto fluorescence equivalencies of compounds against three fluorophores have been evaluated: Triamterene, Fluorescein and Rose Bengal sodium for blue, green and red fluorescence, respectively. The fluorescence intensities were measured using Excitation/Emission wavelengths at 405/460nm, 485/535nm and 540/590nm for blue, green and red labels, respectively. This assay includes the green fluorescence data.
Tox21 Assay Protocol Summary: 2,000 HEK293 cells in 5 uL of culture medium containing 10% dialyzed FBS per well were dispensed into black wall/clear bottom 1536-well plates using a Multidrop Combi Dispenser (Thermo Scientific). The assay plates were incubated for 4-5 hr at 37C to allow cell attachment to the well bottom, followed by the transfer of 23 nL compound or DMSO vehicle by a pintool work station (Kalypsys, San Diego, CA). After the assay plates were incubated overnight at 37C and 5% CO2, fluorescence intensities in the assay plates were measured by an Envision (PerkinElmer, Shelton, CT) plate reader using three labels for measuring blue, green and red fluorescence at […] 460, 535 and 590nm respectively.
(Quantitative high-throughput screening tests each substance at several concentrations.)
On to `CC(C)(C)c1nnc(NS(=O)(=O)c2ccccc2)s1`, for which the “fluorescence, % of fluorescein” value is 0.0587%.
Regarding `O=C1CCCC(=O)C1`, the “fluorescence, % of fluorescein” value is 0.0194% [at 91.3 µM].
`CO[Si](CCCOCC1CO1)(OC)OC` (stereo not given): the outcome was inactive.
Consider `CCCC(=O)O[C@]1(C(=O)CO)CC[C@H]2[C@@H]3CCC4=CC(=O)CC[C@]4(C)[C@H]3[C@@H](O)C[C@@]21C`, for which the “fluorescence, % of fluorescein” value was 0.0767%.
On to `Cc1cc(O)cc2c1O[C@](C)(CCC[C@H](C)CCC[C@H](C)CCCC(C)C)CC2`, for which the compound was classed as inactive.
For `COCCc1ccc(OCC(O)CNC(C)C)cc1` (stereo not given), the result was inactive.
As for `CN1C(=O)N(C)C(O)C1O` (stereo not given), the “fluorescence, % of fluorescein” value is -0.0604% [at 91.3 µM].
Still for that read-out and setting: to `NS(=O)(=O)c1ccc(C(=O)O)cc1` belongs 0.157%; to `CN1CCC(=C2c3ccccc3CC(=O)c3sccc32)CC1`, -0.0293%.
On to `CCOC(=O)c1cccc(N)c1`, for which the “fluorescence, % of fluorescein” value was 0.0292%.
On to `O=c1n(CCO)c(=O)n(CCO)c(=O)n1CCO`, for which the call was inactive.
As for `O=C(O)c1ccccc1OP(=O)(O)O`, the “fluorescence, % of fluorescein” value is 0.0574%.
On the same count and under the same terms, as for `CC(C)(CC(=O)O)C(=O)O`, the figure is -0.129% [at 91.3 µM]; as for `CC1(C)C(O)C(C)(C)C1O` (stereo not given), 0.115% [at 91.3 µM]; as for `O=C(O)COc1nn(Cc2ccccc2)c2ccccc12`, 0.0658%.
Consider `CCOC(=O)[C@H](CCc1ccccc1)N[C@@H](C)C(=O)N1[C@H](C(=O)O)C[C@@H]2CCC[C@@H]21`, for which the “fluorescence, % of fluorescein” value was -0.186%.
Same read-out and setting: to `O=C1CCCN1C1CCCCC1` belongs 0.0009% [at 91.3 µM]; to `O=C1CC2CC1C1CCCC21` (stereo not given), 0.0069% [at 91.3 µM]; to `CC(=O)OC/C=C(\C)CC/C=C(\C)CCC=C(C)C`, -0.0354% [at 91.3 µM].
Still for that read-out and setting: to `NC(=O)c1ccc([N+](=O)[O-])cc1` belongs 0.0157% [at 91.3 µM]; to `COC(=O)CCSCCC(=O)OC`, -0.12% [at 91.3 µM].
On the same count and under the same terms, to `NC(=O)COCCN1CCN(C(c2ccccc2)c2ccc(Cl)cc2)CC1` (stereo not given) belongs 0.0171%; to `Cc1cccc(C)c1NC(=O)C(C)N` (stereo not given), 0.0016% [at 18.6 µM].
For `Cn1c(N)c(N=O)c(=O)n(C)c1=O`, the “fluorescence, % of fluorescein” value was -0.0179% [at 95.7 µM].
Turning to `C/C=C(\C)C#N`, the “fluorescence, % of fluorescein” value was 0.0249% [at 91.3 µM].
On the same count and under the same terms, to `N=c1nc(N2CCCCC2)cc(N)n1O` belongs -0.021%; to `O=C(CCCN1CCN(c2ccccn2)CC1)c1ccc(F)cc1`, 0.0246%; to `Cc1ccc(=O)n(-c2ccccc2)c1`, -0.119%.
In the case of `Nc1ccccc1S(=O)(=O)O`, the “fluorescence, % of fluorescein” value is -0.036% [at 91.3 µM].
For `FC(F)OC(Cl)C(F)(F)F` (stereo not given), the result was inactive.
As for `COc1ccc(CCN(C)CCCC(C#N)(c2cc(OC)c(OC)c(OC)c2)C(C)C)cc1OC` (stereo not given), the “fluorescence, % of fluorescein” value was 0.0109%.
Turning to `COC(=O)c1cc(C(=O)OC)cc(S(=O)(=O)O)c1`, the “fluorescence, % of fluorescein” value is 0.0043% [at 91.3 µM].
The same measure, in the same setting: as for `Brc1c(NC2=NCCN2)ccc2nccnc12`, the figure is 0.0364%; as for `CC(C(=O)O)c1ccc(CC2CCCC2=O)cc1` (stereo not given), -0.019%; as for `CO/N=C(/C(=O)N[C@@H]1C(=O)N2C(C(=O)OCOC(=O)C(C)(C)C)=C(C)CS[C@H]12)c1csc(N)n1`, -0.0903%.
On the same count and under the same terms, as for `CC(C)CNCC(C)C`, the figure is -0.063% [at 91.3 µM]; as for `CCC(=O)OC(C)c1ccccc1` (stereo not given), -0.0068% [at 91.3 µM]; as for `CN1CC(=O)NC1=N`, -0.0677%.
Same read-out and setting: to `NS(=O)(=O)c1cc(C(=O)O)cc(N2CCCC2)c1Oc1ccccc1` belongs -0.0042% [at 18.6 µM]; to `O=C(O)CNC(=O)c1ccc([N+](=O)[O-])cc1`, 0.0683% [at 91.3 µM].

(Values after PubChem BioAssay (Tox21).)
